The structures appear in SMILES notation. About 260 (12%) of roughly 2,100 compounds were called active. Roughly 58% stayed inconclusive and do not appear here. The call rests on the fitted dose curve; in most records, active means well fitted cell-killing curve with a large enough effect; inconclusive means small, poorly fitted or top-dose-only effect, or effect the other way; inactive means flat fitted curve, though single readings scatter. Some of the results follow. Where a call stands in place of a potency, no number is given.
Potency means the concentration at half of the fitted maximal effect.

This assay can be described thus: Viability Counterscreen for Confirmatory qHTS for Inhibitors of ATXN expression. Further: nearly all actives have a fitted effect of over 50% in size. Particulars: HEK-293 ATXN2-luc cells viability, CellTiter-Fluor, 24 h. From the text: PI: Daniel Scoles Ph.D. University of Utah School of Medicine, Salt Lake City, Utah MLPCN Grant: NS073009 Spinocerebellar ataxia type 2 (SCA2) is a multisystem neurodegenerative disease caused by a dominantly acting mutation leading to expansion of a polyQ domain in the ataxin-2 protein (ATXN2). SCA2 patients develop progressive ataxia and later lose function in other neuronal systems. Prominent parkinsonian signs develop in some patients. Like many neurodegenerative disorders, no symptomatic or disease-modifying treatments are known. The primary objective of the proposed research is to identify compounds inhibiting ATXN2 expression and to test them for efficacy in SCA2 mouse models. We have developed a cell-based assay paired with an in vivo mouse model using identical luciferase expression constructs. This approach takes advantage of an ATXN2-luciferase transgene, with the luciferase gene flanked by the upstream and downstream portions of the ATXN2 gene. Here we describe a 5-7 dose quantitative high thoroughput screen (qHTS) for compounds lowering ATXN2 expression. We screened the NIH Molecular Libraries Small Molecule Repository (MLSMR) and NCGC's mechanistically annotated (MIPE) and drug repurposing (NPC) collections of compounds for lowering expression of an ATXN2-luciferase reporter in HEK-293 cells. The assay is a multiplexed cell viability assay to ensure target reduction in the absence of cytotoxicity. Secondary qHTS assays included a CMV-luciferase reporter expressed in HEK-293 cells as well as a biochemical assay using recombinant luciferase to detect inhibitors of the reporter enzyme. Compounds that inhibit ATXN2 expression but is not cytotoxic were selected for confirmatory and secondary screens.
PROTOCOL TABLE (as described by Inglese J, Shamu CE and Guy RK. 2007) SEQUENCE No. (e.g., 1, 2, 3, etc.); […] (e.g., Cells, Incubation, Reagent, etc.); VALUE; DESCRIPTION. 1; Cells; 4 uL; white, solid bottom, 1536-well Greiner assay plate. 2; Incubation; 2 hr; 37 degree C in 5% humidified CO2. 3; Compounds; 23 nL; Kalypsis pintool (Wako USA) equipped with a 1536-well pin head. 4; Incubation; 24 hr; 37 degree C in 5% humidified CO2. 5; Reagent; 1 uL; Gly-Phe-7-Amino-4-trifluoromethylcoumarin. 6; Incubation; 30 min; 37 degree C in 5% humidified CO2. 7; Detection; Fluorescence; ViewLux plate reader (PerkinElmer). 8; Reagent; 3 uL; SteadyGlo luciferase solution (Promega). 9; Incubation; 5 min; room temperature. 10; Detection; Luminescence; ViewLux plate reader (PerkinElmer). NOTES (numbers refer to Sequence numbers above) 1. S2 cells expressing ATXN2-luciferase reporter were suspended in phenol-red free DMEM and dispensed in assay plates using a Multidrop Combi dispenser (Thermo Fisher Scientific). Wells containing medium only were plated on each plate, and values were used to normalize (100% inhibition) in the luciferase and CellTiter-Fluor assays. 2. Assay plates were incubated. Evaporation was prevented by covering assay plates with metal lids containing holes to allow gas diffusion. 3. Compounds were added in a dose response manner with the final concentrations of 57, 11.4, 2.28, 0.46, 0.091, 0.018, 0.0037 uM. Vehicle-only plates, with DMSO being pin-transferred to columns 5-48, were inserted uniformly at the beginning and the end of each library to monitor and record any shifts in assay performance. 5. 125 uM Gly-Phe-7-Amino-4-trifluoromethylcoumarin (MP Biomedicals) working concentration was used at a final concentration of 25 uM. 7. To assess cell viability; the assay plates were read using the ViewLux high-throughput CCD imager (PerkinElmer), wherein single end-point fluorescence measurement was acquired (excitation 405/10; emission 540/25 nm). 8. Detection reagent SteadyGlo Luciferase (Promega) was added to the assay plate. 10. Luminescence is then measured on the ViewLux imager equipped with a clear emission filter using a 2 sec exposure. […]
(A counterscreen serves to expose hits that act by an unwanted route or on another target.)
As to `CC1CC(C)CN(CCCNC(=O)c2cc3c(s2)-c2ccccc2OC3)C1` (stereo unspecified), the Potency result was “inactive”.
The figure for `O=c1ccc2ccccc2c2ccccc12` is 17.8 µM (active); for `O=C1C=Cc2cccc3ccc(O)c1c23` it is “inactive”.
Under `COc1ccc(Nc2nc(N3CCCC3)c3ccccc3n2)cc1` stands 35.5 µM (active).
The figure for `CC(=O)NC(c1cccs1)c1cc([N+](=O)[O-])c2cccnc2c1O` (stereo unspecified) is 12.6 µM (active).
Turning to `O=C(CN1C(=O)c2ccccc2S1(=O)=O)Nc1ncc(Cl)cc1Cl`, the Potency entry is “inactive”.
With `O=[N+]([O-])c1c(Nc2ccccn2)cc(Cl)c2nonc12`, the Potency was 11.2 µM (active).
The figure for `O=C(NC(c1ccccc1)c1ccc2ccccc2n1)C1CCN(CCOc2ccc(Cl)cc2Cl)CC1` (stereo unspecified) is 25.1 µM (active); for `CCC1=C(OC(=O)N(CC)CC)N2C(=O)OC(=NCCc3c[nH]c4ccccc34)[C@]2(Cc2ccccc2)[C@H]2C1=CC[C@H]1C(=O)N(c3ccccc3)C(=O)[C@H]12` it is “inactive”.
On to `COc1cc(C(=O)N/N=C(\c2ccccc2)c2ccccn2)cc(OC)c1OC`, for which the Potency is 2.24 µM (active).
The entry for `CCCCC(=O)NNC(=S)NC(=O)c1ccc(C)cc1` is “inactive”.
The entry for `COc1ccc(C)cc1NC(=O)C(Sc1nnc(-c2ccncc2)n1-c1ccc(Cl)cc1)c1ccccc1` (stereo unspecified) is “inactive”.
Consider `Cc1ccc(/C=C2\SC(=S)N(CCCC(=O)Nc3cccnc3)C2=O)cc1`, for which the Potency was 31.6 µM (active).
The entry for `CCc1ccc(NC(=O)C2CCN(S(=O)(=O)c3ccc4c(c3)CC(C)N4C(C)=O)CC2)cc1` (stereo unspecified) is “inactive”; for `CCc1c(C)nc2ncnn2c1N1CCC(C(=O)Nc2ccc(C)cc2)CC1` it is “inactive”; for `CCCCC(=O)NC(c1ccc(Cl)cc1Cl)c1ccc2cccnc2c1O` (stereo unspecified) it is “inactive”.
The figure for `Cc1ccc(Nc2c(-c3ccccn3)nc3cccc(C)n23)cc1` is 8.91 µM (active).
Under `CCOc1ccc(C(=O)Nc2ccc(Cc3ccncc3)cc2)cc1Br` stands “inactive”; under `CN(c1ccc(OCC(=O)N2CCN(c3ccc(F)cc3)CC2)cc1)S(=O)(=O)c1cccs1`, “inactive”; under `OC(c1ccccc1)(c1nc(-c2cc3ccccc3o2)cs1)C(F)(F)F` (stereo unspecified), “inactive”.
As for `COc1cccc2c1C(=N)c1c(O)c3c(c(O)c1C2=O)CC(O)(C(C)=O)CC3OC1CC(N)C(O)C(C)O1` (stereo unspecified), the Potency is 4.47 µM (active).
`CCN1CC2=C(OC(N)=C(C#N)C2c2cccs2)/C(=C\c2cccs2)C1` (stereo unspecified): the Potency entry is “inactive”.
Under `O=C(N/N=C\c1ccc([N+](=O)[O-])s1)c1cncc(Br)c1` stands 11.2 µM (active).
The entry for `COc1ccc(Nc2oc(COc3ccccc3OC)nc2C#N)cc1` is “inactive”.
The entry for `Cc1ccsc1/C=C/C1=Cc2c(sc(NC(=O)CSc3n[nH]c(N)n3)c2C#N)C(C)(C)C1` is “inactive”; for `CC(C)=C1SC(N2CCN(c3ccc(C)c(Cl)c3)CC2)=NC1=O` it is “inactive”.
On to `C=CCn1c(COc2ccccc2)nnc1SCC(=O)N/N=C/c1cc(Cl)ccc1O`, for which the Potency result is “inactive”.
For the compound `Cc1cc(=O)oc2c1c(C)nn2-c1cccc(Cl)c1`, the Potency result is “inactive”.
Take `O=[N+]([O-])c1ccc(O)c(/C=N/Nc2ncnc3c2cnn3-c2ccccc2)c1`: the Potency is 12.6 µM (active).
The entry for `O=C(CNC(=O)c1ccccc1Br)N/N=C/c1cc(Br)ccc1O` is “inactive”.
The entry for `CCCCN1C(=O)/C(=C2/Sc3ccccc3N2C)S/C1=N\c1ncn[nH]1` is “inactive”.
Under `Cc1cccc(NC(c2ccc(C)s2)c2ccc3ccc(C)nc3c2O)n1` (stereo unspecified) stands 25.1 µM (active); under `CC1(C(=O)NCc2ccco2)CCN1C(=O)C1(c2ccccc2)CC1` (stereo unspecified), “inactive”.
Take `CC1CCCN(c2ncnc3c2cnn3-c2ccc(Cl)cc2)C1` (stereo unspecified): the Potency result is “inactive”.
The entry for `COc1cc(-c2nnc(SCC(=O)N(Cc3ccccc3)C(C)(C)C)o2)cc(OC)c1OC` is “inactive”.
Turning to `O=C(CSc1nc2ncc(Cl)cc2[nH]1)Nc1cccc(F)c1`, the Potency entry was “inactive”.
The entry for `O=C(N/N=C(\Cc1ncc[nH]1)c1ccccc1)c1cccnc1` is “inactive”; for `CCN(CC)CCNC(=O)c1ccc(NC(=O)Cc2cccc3ccccc23)cc1` it is “inactive”.
The figure for `Cc1ccc(S(=O)(=O)/C(=C/Cl)NC(=O)c2ccccc2)cc1` is 22.4 µM (active).
The entry for `CCN(CC)CCNc1ccnc2cc(Cl)ccc12` is “inactive”; for `CC1(C)COCN1S(=O)(=O)c1ccc(C(=O)Nc2nnc(-c3ccc(Cl)s3)o2)cc1` it is “inactive”.
In the case of `Cc1cccc(OCCCC(=O)Nc2nccs2)c1`, the Potency result is “inactive”.
Under `Cc1ccc2nc(-c3ccccn3)c(NC3CCCC3)n2c1` stands “inactive”; under `Cc1ccc(NC(=O)COc2ccc(/C=C3/SC(=Nc4ccccc4)N(Cc4cccnc4)C3=O)cc2)cc1`, 20 µM (active).
For `COc1ccc2c(c1)[nH]c1c(=O)n(/N=C/C3C(C)C=C(C)CC3C)c(=O)[nH]c12` (stereo unspecified), the Potency was 20 µM (active).
Under `Cc1cc(SCC(=O)NN)c2cc(Br)ccc2n1` stands “inactive”.
Under `COc1cc(C(=O)N/N=C(\Cc2ncc[nH]2)c2ccccc2)cc(OC)c1OC` stands “inactive”; under `Cn1c(SCc2ccc(C(C)(C)C)cc2)nnc1C1COc2ccccc2O1` (stereo unspecified), “inactive”.
On to `Fc1ccc2[nH]c3c(N4CCSCC4)ncnc3c2c1`, for which the Potency was 25.1 µM (active).
Take `O=C(CC1NCCc2ccccc21)Nc1ccc(Cl)cc1` (stereo unspecified): the Potency result is “inactive”.
The figure for `COc1ccc(C(=O)NCC(=O)N/N=C/c2ccc([N+](=O)[O-])s2)cc1OC` is 22.4 µM (active); for `Cc1ccc(/C=C2\SC(=S)N(CCCC(=O)Nc3ccc(O)cc3)C2=O)cc1` it is “inactive”.
As for `O=C(Nc1cccc(Cl)c1)c1ccc2c(c1)SC1=NS(=O)(=O)CCN12`, the Potency result was “inactive”.
The entry for `NNc1nc(N)c2c(n1)-c1ccccc1CC21CCCC1` is “inactive”; for `COc1ccc(/C=C2/CSC/C(=C/c3ccc(OC)c(OC)c3)C2=O)cc1OC` it is 11.2 µM (active).
Under `COc1ccc(N(C)S(=O)(=O)c2ccc(Cl)c(C(=O)NCCc3ccc(Cl)cc3)c2)cc1` stands “inactive”; under `COCC(C)n1c(C)cc(C(=O)COC(=O)c2cccn2C)c1C` (stereo unspecified), “inactive”.
The entry for `CCOc1ccc(/C=N/NC(=O)C(O)c2ccccc2)c(O)c1` (stereo unspecified) is “inactive”.
With `C(=N\Nc1nc2ccccc2[nH]1)/c1cccc2nccnc12`, the Potency result was “inactive”.
The entry for `CC(C)=CCc1ccc(O)c(=O)cc1C(C)C` is “inactive”.
The figure for `COc1cccc(S(=O)(=O)NCc2ccc(C(=O)Nc3cccc(Cl)c3)cc2)c1` is 20 µM (active); for `Cc1cccc(OCCn2cc(/C=N/NC(=O)c3ccncc3)c3ccccc32)c1` it is “inactive”.
The entry for `COc1ccc([C@@]2(C(C)C)ON(c3ccccc3C(F)(F)F)C2=O)cc1` is “inactive”; for `CCc1ccc(C(O)c2ncc(-c3cccc(C(F)(F)F)c3)[nH]2)cc1` (stereo unspecified) it is “inactive”; for `COC(=O)N/N=C/c1cn(CC(C)COc2ccccc2)c2ccccc12` (stereo unspecified) it is “inactive”.
As to `C/C(=N\NC(=O)c1cccc2ccccc12)c1ccccn1`, the Potency is 6.31 µM (active).

These data come from PubChem BioAssay AID1745850 (National Center for Advancing Translational Sciences (NCATS), 2022).
